Laboratory results from PubChem BioAssay (NCATS).
“And” between values parts separate entries of the source, which are not always exact repeats. Equal values may be shown once. Inconclusive results are not listed. The source made the active and inactive calls. Unless noted, calls come from the whole dose curve; as a rule, active = well fitted curve in the direction sought with a large enough effect; inconclusive = small, poorly fitted or top-dose-only effect, or another doubt; inactive = no such curve, though single readings can be large; an effect the other way counts as inactive or inconclusive.

Columns and labels:
[1] = Cell Viability - BJ (AID 421; calls by dose curve;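 note: potency is the fitted concentration of half-maximal effect; cells exposed to compound for 40 hours at 37 °C before readout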); details: BJ fibroblast viability, qHTS
Outline: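 Luminescent ATP signal (CellTiter-Glo, 20 min at room temperature) served as the read-out of viable BJ cells after 40 hours of compound treatment. Responses were scaled between DMSO and 100 uM tamoxifen, and AC50 values were obtained by Hill modeling.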

[2] = Cell Viability - Jurkat (AID 426;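 active = dose-dependent loss of cell ATP signal giving a full or clear fitted curve, ranked by lower potency value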; note: potency is the fitted concentration of half-maximal effect); details: qHTS
Outline: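 Jurkat (clone E6-1, human T-cell leukemia) cells, 5000/well in complete medium, were exposed to compound for 40 hr at 37 °C. Viability was read as intracellular ATP by CellTiter-Glo luminescence; AC50 came from Hill fits of concentration-response data.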

[3] = Cell Viability - Hek293 (AID 427;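 active = compounds whose dose-response curve shows a full or clear partial loss of cell viability, called from curve shape rather than a numeric limit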;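 note: potency is the fitted concentration of half-maximal effect; cells exposed to compound for 40 hours at 37 °C before reading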); details: qHTS
Outline: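 Luminescent ATP read-out (CellTiter-Glo, 20 min RT) after 40 hr compound exposure at 37 °C in complete medium. Signal normalized to DMSO (basal) and 100 uM tamoxifen (100% inhibition); concentration-response fitted with the standard Hill equation to give AC50.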

[4] = Cell Viability - MRC5 (AID 434; calls by dose curve;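 note: potency is the fitted concentration of half-maximal effect; potency reflects cytotoxicity seen as loss of intracellular ATP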); details: MRC5 lung fibroblast viability, qHTS
Outline: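 MRC5 normal human lung fibroblasts (1500/well) were treated with compounds for 40 hr at 37 °C in complete medium, and viable cells were measured as intracellular ATP by CellTiter-Glo luminescence. AC50 came from Hill fits, normalized to DMSO and 100 uM tamoxifen.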

[5] = Cell Viability - SK-N-SH (AID 435; calls by dose curve;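 note: potency is the fitted concentration of half-maximal effect; compound exposure lasted 40 h at 37 °C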); details: SK-N-SH neuroblastoma cell viability qHTS
Outline: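 SK-N-SH neuroblastoma cells (1500/well) treated 40 h at 37 °C in complete medium; viability read as cellular ATP by CellTiter-Glo luminescence. Normalized to DMSO and 100 uM tamoxifen; AC50 from Hill fits of qHTS concentration-response.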

[6] = biological target: Mitogen-activated protein kinase 10 (Mus musculus) (UniProt Q61831); test: JNK3 AlphaScreen Assay (AID 530; active = well fitted curve in either direction with a large enough effect, not every such curve was filed as active;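 note: kinase came from lysate of stimulated human HepG2 cells; signal reports phosphorylation of biotinylated GST-cJun 1-79 at Ser73 with 10 µM ATP; % is set by controls: 0 for no effect and ±100 for the full control effect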); details: JNK3 lysate, c-Jun phosphorylation; series mostly up to 57.1 µM
Outline: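 JNK3 came from HepG2 lysates pre-activated with IL-1beta and TNF-alpha and phosphorylated biotinylated GST-cJun (1-79) at 10 uM ATP, pH 7.6, room temperature. Compounds were titrated. AlphaScreen signal used anti-phospho-cJun (Ser73) antibody.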

[7] = Cell Viability - H-4-II-E (AID 543); details: H-4-II-E rat hepatoma viability; series mostly up to 92.2 µM; note: % is set by controls: 0 for no effect and ±100 for the full control effect; nearly all actives have a fitted effect of over 35% in size
Outline: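 Rat hepatoma H-4-II-E cells (1500/well) were plated, incubated 5 hr at 37 °C, then exposed to compounds for 40 hr at 37 °C. Cellular ATP was read by CellTiter-Glo luminescence; AC50 came from Hill-equation fits of concentration-response data.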

[8] = Cell Viability - SH-SY5Y (AID 544); details: SH-SY5Y neuroblastoma cell viability; series mostly up to 92.2 µM; note: nearly all actives have a fitted effect of over 55% in size
Outline: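 Human neuroblastoma SH-SY5Y cells (1500/well) in complete medium were exposed to compounds for 40 hr at 37 °C; intracellular ATP was then quantified by CellTiter-Glo luminescence after 20 min at room temperature. AC50 came from Hill-equation concentration-response fits.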

[9] = Cell Viability - Mesenchymal (AID 546); details: mesenchymal cells viability, qHTS; activity change, negative = cytotoxicity: at 91.7 µM (top of the series);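 note: cells exposed to compound for 40 hours before reading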
Outline: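 Normal human renal glomerulus-derived kidney mesenchymal cells, 1000 per well in complete medium, were treated with compounds for 40 hr at 37 °C. Viability was read as intracellular ATP by CellTiter-Glo luminescence; AC50 values came from Hill-equation fits of qHTS concentration-response data.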

[10] = Cellular Toxicity (caspase-3) HUV-EC-C (AID 656); details: HUV-EC-C cells, caspase-3 activation (apoptosis), vehicle = 0, 100 µM tamoxifen = 100%; series mostly up to 92.2 µM
Outline: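 HUV-EC-C cells (1000/well) in complete medium, compound-treated 16 h at 37 °C; caspase-3/7 activity read by Caspase-Glo 3/7 luminescence. Normalized to DMSO (basal) and 100 uM tamoxifen (100%); AC50 from Hill-equation concentration-response fits.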

[11] = Cellular Toxicity (caspase-3) MRC-5 (AID 659); details: MRC-5 cells, luminescence, normalized: DMSO 0%, 10 µM staurosporine 100%; series mostly up to 91.7 µM
Outline: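 Luminescence from caspase-cleaved aminoluciferin substrate (Caspase-Glo 3/7, 1 hr RT) reports caspase 3/7 activity in MRC-5 lung fibroblasts after 16 hr compound exposure. Normalized to DMSO basal and 10 uM staurosporine as 100%; AC50 from Hill fits.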

[12] = Cellular Toxicity (caspase-3) Mesangial (AID 660); details: mesangial cells, normalized: DMSO 0%, 100 µM tamoxifen 100%; series mostly up to 91.7 µM;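 note: cells exposed to compound for 16 h before the caspase read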
Outline: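 Human renal glomerular mesangial cells (1000/well) were treated with compounds for 16 h at 37 °C in complete medium, then caspase 3/7 activity was read by Caspase-Glo luminescence. Data were normalized to DMSO and 100 uM tamoxifen; AC50 from Hill fits.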

[13] = Cellular Toxicity (caspase-3) Hek293 (AID 664); details: HEK293 caspase-3 activation, DMSO = 0%, 100 µM tamoxifen = 100%; series mostly up to 92.2 µM;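 note: cells exposed to compound for 16 h at 37 °C before readout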
Outline: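 HEK293 cells were exposed to compounds in complete medium for 16 hr at 37 °C, then caspase-3/7 activity was read by Caspase-Glo 3/7 luminescence after 20 min at room temperature. Data normalized to DMSO and 100 uM tamoxifen; AC50 from Hill fits.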

[14] = Cellular Toxicity (caspase-3) N2a (AID 665); details: N2a cells, luminescence, normalized: DMSO 0%, 10 µM staurosporine 100%; series mostly up to 92.2 µM;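 note: compound exposure lasted 16 h at 37 °C before readout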
Outline: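 Mouse N2a neuroblastoma cells (1500/well) were treated with compounds for 16 h at 37 °C, then caspase-3/7 activity was read by Caspase-Glo luminescence after 1 h at room temperature. Data were normalized to DMSO and 10 uM staurosporine; AC50 from Hill fits.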

[15] = Cellular Toxicity (caspase-3) NIH 3T3 (AID 666); details: NIH 3T3 caspase-3 activation, apoptosis/toxicity, 0% DMSO, 100% is 100 µM tamoxifen; series mostly up to 92.2 µM;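 note: caspase signal read after 16 h compound exposure; 0% = DMSO basal and 100% = 100 µM tamoxifen stimulation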
Outline: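 Mouse NIH 3T3 fibroblasts (1000 cells/well) were treated with compound for 16 hr at 37°C in complete medium; caspase-3/7 activity was read by Caspase-Glo luminescence. Normalized to DMSO and 100 uM tamoxifen; AC50 from Hill fits.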

[16] = Cellular Toxicity (caspase-3) Renal Proximal Tubule (AID 667); details: renal proximal tubule cells, primary cells freshly taken from rat, solvent-only wells 0%, staurosporine 100%; series mostly up to 91.7 µM;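 note: cells exposed to compound for 16 hours at 37 °C before detection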
Outline: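 Freshly isolated primary rat kidney proximal tubule cells, 1000/well, treated 16 hr at 37 °C, then Caspase-Glo 3/7 luminescence after 1 hr. Normalized to DMSO and 10 uM staurosporine; AC50 from Hill fit.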

[17] = Cell Viability - LYMP1-002 - Assay at 16 hr (AID 948); details: LYMP1-002 lymphoblastoid cell viability; series mostly up to 92.2 µM;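 note: 0% = DMSO alone and full effect = 92 µM tetraoctylammonium bromide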
Outline: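 LYMP1-002 human lymphoblastoid cells, 2500/well, were treated with compounds for 16 hr at 37 C in complete medium. Viability was read as intracellular ATP by CellTiter-Glo luminescence, and AC50 was derived from a Hill fit to concentration-response data.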

[18] = qHTS Assay for Identification of Small Molecule Inducers of Hypoxia Response (AID 2120; active = well fitted curve in the direction sought with a large enough effect in the signal ratio, with a control signal flat, not every such curve was filed as active; the % refers to the signal ratio; note: 0% is about no effect); details: hypoxia response reporter cells, beta-lactamase ratio readout; series mostly up to 104 µM
Outline: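 HRE-beta-lactamase reporter in CellSensor HRE-bla ME-180 cells, 2500 cells/well in Opti-MEM with 0.5% dialyzed FBS; compounds tested as titration series, 17 h at 37 degrees C. CCF4 substrate 2.5 h at room temperature; AC50 from 460/530 nm ratio.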

[19] = biological target: Peroxisome proliferator-activated receptor alpha (Homo sapiens) (UniProt Q07869); test: qHTS assay for small molecule agonists of the peroxisome proliferator-activated receptor alpha (PPARalpha) signaling pathway (AID 651778); details: PathHunter PPARalpha complementation, chemiluminescence, 6 h; max response: stronger effect = higher value; note: % of control where 0% means no effect
Outline: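 Cells plated at 2,000/well and held overnight at 37 C, 5% CO2, then compound added by pin tool for 6 hr; after PathHunter detection reagent and 60 min at room temperature, chemiluminescence from enzyme complementation was read.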

[20] = qHTS assay for small molecule agonists of the antioxidant response element (ARE) signaling pathway measured by Nrf2-dependant transcriptional activity - cell viability counter screen (AID 720653; active = well fitted curve in the direction sought with a large enough effect in the repeat runs; an effect the other way counts as inactive or inconclusive; note: % is set by controls: 0 for no effect and ±100 for the full control effect); details: ARE-bla HepG2 viability, CellTiter-Glo ATP luminescence, 16 h; max response: stronger effect = lower value
Outline: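 ARE-bla HepG2 cells (2,000/well) rested 5 hrs at 37C/5% CO2, then exposed to compounds in DMSO for 16 hrs. Viability was read in the same wells as intracellular ATP by luminescence, 30 min at room temperature after reagent addition.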

Chain of Peroxisome proliferator-activated receptor alpha (Homo sapiens) (Q07869 whole entry, looked up): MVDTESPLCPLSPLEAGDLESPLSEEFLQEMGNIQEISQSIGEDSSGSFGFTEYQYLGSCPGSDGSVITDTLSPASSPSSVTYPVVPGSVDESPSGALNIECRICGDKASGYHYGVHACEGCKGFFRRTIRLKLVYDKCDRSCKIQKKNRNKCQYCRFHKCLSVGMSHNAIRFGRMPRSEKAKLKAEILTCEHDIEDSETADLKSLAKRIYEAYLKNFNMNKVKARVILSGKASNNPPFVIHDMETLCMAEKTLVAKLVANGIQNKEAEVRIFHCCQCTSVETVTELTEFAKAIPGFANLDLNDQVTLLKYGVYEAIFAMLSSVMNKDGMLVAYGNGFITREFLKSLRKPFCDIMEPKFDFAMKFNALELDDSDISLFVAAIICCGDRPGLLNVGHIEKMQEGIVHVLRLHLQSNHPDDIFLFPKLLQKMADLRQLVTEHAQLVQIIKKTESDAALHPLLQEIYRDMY

ClCCCl
inactive: Potency [1] > 92 µM | Potency [2] > 92 µM | Potency [3] > 92 µM | Potency [4] > 92 µM | Potency [5] > 92 µM | Potency [6] | Potency [7] | Potency [8] | activity change, negative = cytotoxicity [9] 8.24% | outcome [10] | outcome [11] | outcome [12] | outcome [13] | outcome [14] | outcome [15] | outcome [16] | Potency [17] | outcome [18] | max response [19] 1.65% and -1.11% | max response [20] 20.3% and 6% and -12.9%

C/C=C\c1ccc(OC)cc1
inactive: Potency [1] > 92 µM | Potency [2] > 92 µM | Potency [3] > 92 µM | Potency [4] > 92 µM | Potency [5] > 92 µM | Potency [6] | Potency [7] | Potency [8] | activity change, negative = cytotoxicity [9] -1.47% | outcome [10] | outcome [11] | outcome [12] | outcome [13] | outcome [14] | outcome [15] | outcome [16] | Potency [17] | outcome [18] | max response [19] -5.71% | max response [20] -0.534%

Cc1ccccc1C
inactive: Potency [1] > 92 µM | Potency [2] > 92 µM | Potency [3] > 92 µM | Potency [4] > 92 µM | Potency [5] > 92 µM | Potency [7] | Potency [8] | activity change, negative = cytotoxicity [9] -15.1% and 9.28% | outcome [10] | outcome [11] | outcome [12] | outcome [13] | outcome [14] | outcome [15] | outcome [16] | Potency [17] | outcome [18] | max response [19] 1.03% and -0.383% | max response [20] -17.8% and 4.54%

Cc1cccc([N+](=O)[O-])c1C
inactive: Potency [1] > 92 µM | Potency [2] > 92 µM | Potency [3] > 92 µM | Potency [4] > 92 µM | Potency [5] > 92 µM | Potency [6] | Potency [7] | Potency [8] | activity change, negative = cytotoxicity [9] 1.97% | outcome [10] | outcome [11] | outcome [12] | outcome [13] | outcome [14] | outcome [15] | outcome [16] | Potency [17] | outcome [18] | max response [19] 2.79% and -1.9% | max response [20] 4.89% and -2.35%

COC(=O)CCCCC(=O)OC
inactive: Potency [1] > 92 µM | Potency [2] > 92 µM | Potency [3] > 92 µM | Potency [4] > 92 µM | Potency [5] > 92 µM | Potency [6] | Potency [7] | Potency [8] | activity change, negative = cytotoxicity [9] 1.32% | outcome [10] | outcome [11] | outcome [12] | outcome [13] | outcome [14] | outcome [15] | outcome [16] | Potency [17] | outcome [18] | max response [19] -1.36% and -1.93% and -0.772% | max response [20] -2.58% and 2.67% and 6.18%

O=C(O)CC(C(=O)O)C(CC(=O)O)C(=O)O (centres undefined)
inactive: Potency [1] > 92 µM | Potency [2] > 92 µM | Potency [3] > 92 µM | Potency [4] > 92 µM | Potency [5] > 92 µM | Potency [6] | Potency [7] | Potency [8] | activity change, negative = cytotoxicity [9] -11.1% | outcome [10] | outcome [11] | outcome [12] | outcome [13] | outcome [14] | outcome [15] | outcome [16] | Potency [17] | outcome [18] | max response [19] -1.2% and -0.001% | max response [20] -9.78% and -3.54%

COCC(=O)O
inactive: Potency [1] > 92 µM | Potency [2] > 92 µM | Potency [3] > 92 µM | Potency [4] > 92 µM | Potency [5] > 92 µM | Potency [6] | Potency [7] | Potency [8] | activity change, negative = cytotoxicity [9] 2.06% | outcome [10] | outcome [11] | outcome [12] | outcome [13] | outcome [14] | outcome [15] | outcome [16] | Potency [17] | outcome [18] | max response [19] -0.223% and -0.993% | max response [20] 8.69% and 6.89%

C=Cc1ccccc1Cl
inactive: Potency [1] > 92 µM | Potency [2] > 92 µM | Potency [3] > 92 µM | Potency [4] > 92 µM | Potency [5] > 92 µM | Potency [6] | Potency [7] | Potency [8] | activity change, negative = cytotoxicity [9] 4.39% | outcome [10] | outcome [11] | outcome [12] | outcome [13] | outcome [14] | outcome [15] | outcome [16] | Potency [17] | outcome [18] | max response [19] -0.389% | max response [20] -2.6%

CN(C)C=O
inactive: Potency [1] > 92 µM | Potency [2] > 92 µM | Potency [3] > 92 µM | Potency [4] > 92 µM | Potency [5] > 92 µM | Potency [6] | Potency [7] | Potency [8] | activity change, negative = cytotoxicity [9] 4.53% and 11.4% | outcome [10] | outcome [11] | outcome [12] | outcome [13] | outcome [14] | outcome [15] | outcome [16] | Potency [17] | outcome [18] | max response [19] 18% and -2.47% and -1.42% | max response [20] -6.03% and 8.83% and -4.93%

Nc1ccc(Cl)cc1Cl
inactive: Potency [1] > 92 µM | Potency [2] > 92 µM | Potency [3] > 92 µM | Potency [4] > 92 µM | Potency [5] > 92 µM | Potency [6] | Potency [7] | Potency [8] | activity change, negative = cytotoxicity [9] 2.81% | outcome [10] | outcome [11] | outcome [12] | outcome [13] | outcome [14] | outcome [15] | outcome [16] | Potency [17] | outcome [18] | max response [19] 3.51% and 0.0732% | max response [20] -3.23% and 2.15%
